CYP2C19 activ: increases human CYP2C19 enzyme activity; P33261; recombinant CYP2C19, luciferin-H EGE luminescence; active compounds read high; 0 = fully inhibited enzyme, 1 = untreated enzyme; activation factor at 5 µM; 96,000 tested, under 10 active; AID 1025;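 active = activation factor of at least 2 at 5 µM in the primary screen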
Target sequence (P33261 whole entry, looked up): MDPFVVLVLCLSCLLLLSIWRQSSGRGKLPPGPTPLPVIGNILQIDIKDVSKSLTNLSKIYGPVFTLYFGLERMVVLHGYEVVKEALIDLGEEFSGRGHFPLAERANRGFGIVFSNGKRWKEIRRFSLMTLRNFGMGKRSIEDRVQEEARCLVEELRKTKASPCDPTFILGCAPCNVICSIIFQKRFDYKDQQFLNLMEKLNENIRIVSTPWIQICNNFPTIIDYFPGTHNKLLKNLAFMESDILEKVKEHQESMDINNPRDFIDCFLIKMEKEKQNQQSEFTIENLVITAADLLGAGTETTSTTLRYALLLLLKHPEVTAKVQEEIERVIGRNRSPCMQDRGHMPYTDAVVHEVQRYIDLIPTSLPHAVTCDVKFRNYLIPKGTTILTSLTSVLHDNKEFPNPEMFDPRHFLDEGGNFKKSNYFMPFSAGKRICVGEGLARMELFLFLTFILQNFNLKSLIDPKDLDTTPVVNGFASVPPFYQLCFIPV
D1 allo mod: D1 dopamine receptor (human) allosteric modulation | P21728 | HEK293 D1, CRE-luciferase, dopamine EC30 potentiation; actives deviate in either direction | B-score at 10 µM | actives 5.9% (n = 58,000) | AID 641;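 active = luminescence count or its row- and column-corrected plate score outside the 99.7% band of the plate's sample wells, on either side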
CYP2C9 activ: activators of human CYP2C9. activation factor at 5 µM. recombinant CYP2C9, luciferin-H conversion, luminescence; active compounds read high; factor 1 = untreated enzyme, 0 = blocked. actives 1.4% (n = 96,000). AID 1024;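 active = activation factor of 2 or more for CYP2C9 at a 5 µM dose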
hDAT+cocaine: changed human dopamine transporter uptake under cocaine IC80; Q01959; LLC-PK1 hDAT cells, [14C]-dopamine uptake with cocaine IC80; actives deviate in either direction; AID 449768; actives 1.3% (n = 110,000); B-score at 10 µM;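 active = Z score or B-score, a plate-position-corrected score, falls beyond the plate's 99.7% confidence bounds, in either direction; inactive = both scores lie inside the 99.7% bounds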
CYP2C9 inhib: human CYP2C9 inhibition | P11712 | CYP2C9 Supersomes, luciferin-H conversion, luminescence | inhibition, % at 5 µM | actives 20% (n = 96,000) | AID 777;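 active = blocking of liver enzyme CYP2C9 beyond about 50% at 5 µM, limit read from the data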
CYP2C19 inh: blocks human cytochrome P450 2C19; P33261; CYP2C19 Supersomes, luciferin-H EGE luminescence, 30 min; inhibition, % at 5 µM; actives 21% (n = 96,000); AID 778;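 active = CYP2C19 inhibition above a set limit at 5 µM in the primary screen, cut at about 50% in these data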
Each line names hits and unclear results; the compound was inactive in the other large screens. Hits are enriched below; roughly 28% of the tested compounds scored in any of these assays.

Cc1ccc(Oc2nccc(-c3ccc(Cl)cc3)n2)cc1	CYP2C19 inh 53 (no result: D1 allo mod)
Cc1ccccc1NC1=C/C(=N\S(=O)(=O)c2cccs2)c2ccccc2C1=O	CYP2C9 inhib 84.2, CYP2C19 inh 81.6 (no result: D1 allo mod)
O=C(Nc1cccc(NS(=O)(=O)c2ccc(S(=O)(=O)NC3CC3)cc2)c1)c1ccccn1	CYP2C9 inhib 97.4, CYP2C19 inh 98.8
COc1ccc(S(=O)(=O)N2CCCC(C(=O)O)C2)cc1 (stereo unspecified)	D1 allo mod -2.6 (no result: hDAT+cocaine)
CC1(C)CC(=O)C2=C(C1)Oc1ncn(CCCn3ccnc3)c(=N)c1C2c1ccccc1 (stereo unspecified)	CYP2C9 inhib 90, CYP2C19 inh 79
Cc1cccc(NC(=O)c2cccc(N3C(=O)C4C5CCC(C5)C4C3=O)c2)c1C (stereo unspecified)	none (no result: D1 allo mod)
COc1ccc(NC(=O)N2c3ccccc3CC2C)cc1OC (stereo unspecified)	CYP2C9 inhib 66
Cc1cc(C)cc(C(=O)N2CC(=O)Nc3ccccc32)c1	hDAT+cocaine -3.29, CYP2C19 inh 53.2 (no result: D1 allo mod)
Cc1cccc(OCCCCc2c(C)n[nH]c2C)c1C	CYP2C9 inhib 74.1, CYP2C19 inh 87.9
CCOC(=O)c1ccc2c(c1)nc(COc1ccc(OC)cc1)n2CC	CYP2C9 inhib 55, CYP2C19 inh 76 (no result: D1 allo mod)
O=C(CSc1n[nH]c(-c2ccc(S(=O)(=O)N3CCCCC3)cc2)n1)Nc1nccs1	CYP2C9 inhib 87.1
Cc1ccc(Nc2nc(N)nc(CN3CCN(c4ccccc4)CC3)n2)cc1Cl	CYP2C9 inhib 60.3
CCOC(=O)C(Cc1cc(C(C)=O)ccc1OC(C)C)C(=O)OCC	CYP2C9 inhib 61, CYP2C19 inh 60
COc1ccc(S(=O)(=O)n2ccc(C(C)Oc3ccc(-c4ccccc4)c(F)c3)n2)cc1 (stereo unspecified)	CYP2C9 inhib 92 (no result: D1 allo mod)
CC1CC(NS(=O)(=O)c2cccs2)CC(C)(C)C1 (stereo unspecified)	CYP2C19 inh 53.0 (no result: D1 allo mod)
O=c1c2ccccc2ncn1Cc1ccco1	none
FC(F)C(F)(F)C(F)(F)C(F)(F)c1cc(-c2ccccc2)n[nH]1	CYP2C9 inhib 76.4, CYP2C19 inh 85.3
Cc1ccccc1OCCCC(=O)Nc1nccs1	CYP2C19 inh 80.5 (no result: D1 allo mod)
[O-][N+]12CCN(CC1)c1ccccc12	none
COc1ccccc1CNC(=O)C(NS(=O)(=O)c1ccc2c(c1)oc(=O)n2C)C(C)C (stereo unspecified)	none (no result: D1 allo mod)
Clc1ccccc1CSc1snnc1-c1ccccc1	none (no result: D1 allo mod)
FC(F)(F)c1cc(-c2ccco2)nc(NCc2cccs2)n1	none (no result: D1 allo mod)
CCOC(=O)N1CCN(C(=O)c2cn(CCOC)c(=O)c3c2c2ccccc2n3C)CC1	none
O=C(NCCC1=CCCCC1)c1ccc(Cl)c(S(=O)(=O)N2CCOCC2)c1	CYP2C9 inhib 60, CYP2C19 inh 51
CC(=O)C1=C(C)NC(SCC(=O)c2ccccc2)=C(C#N)C1c1ccco1 (stereo unspecified)	CYP2C9 inhib 92.6, CYP2C19 inh 98.8
N#Cc1nc(-c2ccco2)oc1N1CCc2ccccc2C1	CYP2C9 inhib 86, CYP2C19 inh 68
O=C(NCc1ccc2c(c1)OCO2)c1ccc(NS(=O)(=O)c2ccc3c(c2)OCCO3)cc1	none (no result: CYP2C19 activ, CYP2C9 activ, CYP2C9 inhib, CYP2C19 inh)
CCOC(=O)c1cc(=O)n2nc(-c3ccc(C)cc3)nc2s1	hDAT+cocaine -8.4
COc1ccc(OC)c(NC(=O)CN(c2ccc(C(C)C)cc2)S(=O)(=O)c2c(C)noc2C)c1	CYP2C9 inhib 94, CYP2C19 inh 75
O=C(NCCOCCOCCNC(=O)c1cccnc1)c1cccnc1	none (no result: D1 allo mod)
CCN(CC)C(=O)CSc1nc2c(sc(=S)n2Cc2ccco2)c(=O)n1-c1ccccc1	CYP2C9 inhib 52 (no result: D1 allo mod)
CN(C)c1ccc(CN(C)C2CCCCC2)cc1	CYP2C19 inh 93
Nc1ccc(S(=O)(=O)Nc2ncccn2)cc1	none (no result: CYP2C19 activ, CYP2C9 activ, hDAT+cocaine, CYP2C9 inhib, CYP2C19 inh)
COC(=O)c1nnn(CC(=O)Nc2cc(Cl)ccc2C)c1C(=O)OC	CYP2C9 inhib 54.3, CYP2C19 inh 55.4
COc1ccc(N2CCN(C(=O)CSc3nnc4n3C(C)(C)Cc3ccccc3-4)CC2)cc1	CYP2C19 inh 58.0
CCC(=O)Oc1ccc(C/C(=N\O)c2ccc(O)cc2O)o1	CYP2C9 inhib 96.5, CYP2C19 inh 95.6 (no result: D1 allo mod)
CC(=O)c1ccc(Oc2ncnc3sccc23)c(CN2CCOCC2)c1	hDAT+cocaine -7.9 (no result: CYP2C19 activ, CYP2C9 activ, CYP2C9 inhib, CYP2C19 inh)
Cn1c(NC(=O)c2ccccc2NC(=O)C(C)(C)C)nc2ccccc21	none
O=C(Nc1ccccc1)N1CCCC2CCCCC21 (stereo unspecified)	none
CC(=O)NC1(c2cccc(F)c2)CCN(C(=O)Nc2ccc(C#N)cc2)CC1	none (no result: D1 allo mod)
Cn1c(=O)n(C)c2cc(C(=O)O)ccc21	none
Cc1ccccc1CSCC(Nc1ccc(C(=O)O)cc1[N+](=O)[O-])C(=O)O (stereo unspecified)	CYP2C9 inhib 69 (no result: D1 allo mod)
CCc1ccc(NC(=O)CSc2nc3cc(C(=O)OC)ccc3c(=O)n2Cc2ccco2)cc1	none
Cc1cc(C)c(C)c(S(=O)(=O)NCc2ccco2)c1C	none
COc1ccc(N2CCN(C(=O)C34CCC(C)(C(=O)C3)C4(C)C)CC2)cc1 (stereo unspecified)	none
CCCc1cc(=O)oc2cc(C)c3c(C)coc3c12	CYP2C19 inh 53
O=C(/C=C/c1ccccc1)NCCc1ccccc1	none (no result: CYP2C19 activ, D1 allo mod, CYP2C9 activ, CYP2C9 inhib, CYP2C19 inh)
CCCC1C2C(=O)N(c3ccccc3)C(=O)C2ON1c1ccccc1 (stereo unspecified)	CYP2C9 inhib 55, CYP2C19 inh 56 (no result: D1 allo mod)
O=C(Cn1cc(C(=O)c2cccs2)c2ccccc21)NCc1ccc2c(c1)OCO2	CYP2C9 inhib 73, CYP2C19 inh 64
CCC(C)OC(=O)c1[nH]c2c(c1C)C(=O)CC(c1ccc(N(C)C)cc1)C2 (stereo unspecified)	CYP2C9 inhib 53, CYP2C19 inh 68
Cc1oc(C(=O)O)cc1COc1ccc2c3c(c(=O)oc2c1)CCC3	none (no result: D1 allo mod)
FC(F)Sc1ccc(NC(=S)NC2CCCCC2)cc1	CYP2C9 activ 2.4, CYP2C19 inh 75 (no result: D1 allo mod)
O=c1c(Cl)c(N/N=C/c2ccc(Br)cc2)cnn1-c1ccccc1	none (no result: D1 allo mod, hDAT+cocaine)
CC(C)CCn1c(=O)c2ccccc2c2ccccc2c1=O	CYP2C9 inhib 80.0, CYP2C19 inh 86.2 (no result: D1 allo mod)
O=C(CCN1C(=O)c2ccccc2S1(=O)=O)Nc1nc2c(s1)CCCC2	CYP2C9 inhib 88, CYP2C19 inh 84
O=C(C1CC(c2ccccc2O)=NO1)N1CCCCC1 (stereo unspecified)	CYP2C19 inh 70 (no result: D1 allo mod)
CC(NC(=O)NCCCC(=O)O)(C(F)(F)F)C(F)(F)F	none
CC(C)CCNC(=O)CN(CCCN1CCOCC1)C(=O)Cn1nnc(-c2ccc(F)cc2)n1	CYP2C9 inhib 52
CN(CCO)C(=O)CCC(=O)Nc1ccc(S(N)(=O)=O)cc1	none
Cc1ccccc1NC(=O)c1ccccc1O	none
COc1ccc(C(=O)CSc2nnc(-c3ccccc3)o2)cc1	none
COC(=O)C1=C[C@@H](C(=O)OC)[C@@H]2C3=C(C(=O)[C@]2(CC(C)C)NC(=O)c2ccccc2)[C@H](C)n2c(=O)n(-c4ccccc4)c(=O)n2[C@@H]3C1	hDAT+cocaine -2.53 (no result: CYP2C19 activ, D1 allo mod, CYP2C9 activ, CYP2C9 inhib, CYP2C19 inh)
CCOC(=O)c1cncc(NC(=O)c2ccccc2)c1	none
Cc1cc(C)c(C)c(S(=O)(=O)NCC(=O)N2CCCC2)c1C	CYP2C19 inh 77.9

Source: PubChem (several laboratories)
